Experimental findings from PubChem BioAssay (NCI) are described below.

Among the test systems are DU-145 prostate; MALME-3M melanoma; MDA-MB-231 breast; RXF 393 renal; SF-268 CNS; SF-295 CNS; SF-539 CNS; UACC-257 melanoma; M14 melanoma.
Common to all, as to test: NCI-60 one-dose screen, 48 h (100 = growth as untreated, 0 = no growth, -100 = all killed)
Holding throughout (conditions): 10 µM unless noted

This is part of a sample that, as a whole, favours compounds with a hit. Of some 83,000 tested, about 20% had one in any assay.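 Single-dose data. Exposure time 48 hours. Values below 10 considered active.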 A number with no mark means an inactive call. The source made the active and inactive calls.

For the molecule `COc1cc(-c2nn(-c3ccc(C(=O)O)cc3)cc2C(=O)O)ccc1O`, the growth in the test with DU-145 prostate is 89.3%; with MALME-3M melanoma, 57.1%; with MDA-MB-231 breast, 93.3%; with RXF 393 renal, 91.5%; in the test on SF-268 CNS, 70.3%; in the test on SF-295 CNS, 94.4%. Besides, the growth in the test on SF-539 CNS was 47.7%; with UACC-257 melanoma it was 103%; with M14 melanoma, 33.5%.

Regarding `CCOc1ccc(-n2nc(C(=O)Nc3ccccc3)nc2-c2cc(OC)c(OC)c(OC)c2)cc1`, the growth was 89.6% in the test on DU-145 prostate; 54.5% in the test on MALME-3M melanoma; 43.9% with MDA-MB-231 breast; 69.2% in the test with RXF 393 renal; 76.5% in the test with SF-268 CNS; 34% in the test on SF-295 CNS. The growth is 62% in the test with SF-539 CNS, 66.4% with UACC-257 melanoma and 38% with M14 melanoma.

Take `CC/C=C\C/C=C\C[C@H]1C/C=C2/C(=O)C=C[C@@H]2C/C=C\CCC(=O)O1`: the growth with DU-145 prostate was 23.2%; in the test on MALME-3M melanoma it was 29.6%; in the test on MDA-MB-231 breast it was 19.3%; with RXF 393 renal, -71.3% (active); in the test with SF-268 CNS, 21%; with SF-295 CNS, 3.94% (active). Besides, the growth with SF-539 CNS is -25.5% (active); in the test with UACC-257 melanoma, -13.3% (active); in the test with M14 melanoma, 7.48% (active).

Consider `CCOC(=O)C(C)(C#N)C1C=CCCC1` (stereo unspecified), for which the growth in the test with DU-145 prostate was 97.1%; in the test on MALME-3M melanoma, 102%; with MDA-MB-231 breast it was 95.5%; in the test on RXF 393 renal, 98.8%; in the test with SF-268 CNS, 93.8%; in the test on SF-295 CNS, 84.3%. The growth was 91.8% in the test with SF-539 CNS, 93.6% in the test with UACC-257 melanoma and 81.2% in the test on M14 melanoma.

Consider `CCc1nc(N)nc(N)c1C#CC(C)c1ccc(-c2ccncc2)cc1Cl` (stereo unspecified), for which the growth is 21.1% in the test with DU-145 prostate; 39.6% in the test on MALME-3M melanoma; 43.3% in the test with MDA-MB-231 breast; 32.9% in the test with RXF 393 renal; 16.6% with SF-268 CNS; 10.1% in the test with SF-295 CNS. For the same molecule, the growth with SF-539 CNS is 4.42% (active); in the test with UACC-257 melanoma it was 31.9%; in the test on M14 melanoma it was 1.01% (active).

Consider `CC1=C(O)C(=O)C(C(C#N)(C#N)C(C#N)C#N)C1` (stereo unspecified), for which the growth in the test on DU-145 prostate is 94.7%; with MALME-3M melanoma, 113%; in the test with MDA-MB-231 breast, 124%; in the test on RXF 393 renal, 110%; with SF-268 CNS, 84.4%; with SF-295 CNS it was 101%. In addition, the growth with SF-539 CNS is 104%; in the test with UACC-257 melanoma, 105%; in the test with M14 melanoma it was 101%.

For the molecule `CCNC(=O)Oc1ccc(/C(=C(\C)c2ccc(Cl)cc2)c2ccc(OCCN(CC)CC)cc2)cc1`, the growth was 67.6% with DU-145 prostate; -50.6% (active) in the test on MALME-3M melanoma; 44.3% in the test on MDA-MB-231 breast; 31.4% in the test on RXF 393 renal; 51.7% in the test with SF-268 CNS; 21.3% with SF-295 CNS. Besides, the growth is 58.2% in the test with SF-539 CNS, -54.9% (active) with UACC-257 melanoma and -63.3% (active) in the test on M14 melanoma.

Consider `COc1cccc2c1C(=O)c1c(O)c3c(c(O)c1C2=O)C[C@](O)(C(=O)CO)C[C@H]3O[C@@H]1C[C@@H](NC(=O)CCCCCN(C)C2(c3ccc(F)cc3)CC3CCC2C3)[C@H](O)[C@@H](C)O1` (stereo partly specified), for which the growth is -42.2% (active) with DU-145 prostate; -70.9% (active) in the test on MALME-3M melanoma; -77.1% (active) in the test with MDA-MB-231 breast; 31.6% in the test with RXF 393 renal; 36.1% in the test on SF-268 CNS; -87.9% (active) in the test with SF-295 CNS. Further, the growth with SF-539 CNS is -82.9% (active); with UACC-257 melanoma, 96.4%; with M14 melanoma it was -41.3% (active).

Regarding `COc1cccc(NC(=O)c2sc3nc(C)c(C(C)=O)cc3c2N)c1`, the growth in the test on DU-145 prostate was 23.3%; in the test with MALME-3M melanoma, 71.2%; in the test with MDA-MB-231 breast it was 58.5%; in the test with RXF 393 renal it was 51.6%; with SF-268 CNS, 69.8%; in the test on SF-295 CNS, 29.9%. For the same molecule, the growth with SF-539 CNS is 32%; with UACC-257 melanoma it was 60.1%; in the test on M14 melanoma, 23.7%.

Consider `Clc1ccc2c(NCCCCNc3nc(N4CCOCC4)nc4ccccc34)ccnc2c1`, for which the growth in the test on DU-145 prostate was 38.4%; with MALME-3M melanoma, -58.7% (active); in the test with MDA-MB-231 breast, -58.3% (active); in the test with RXF 393 renal, 86.3%; with SF-268 CNS, 43%; in the test with SF-295 CNS, -5.21% (active). The growth in the test with SF-539 CNS was -84.5% (active); in the test on UACC-257 melanoma it was 84.9%; in the test on M14 melanoma, -66.2% (active).

As to `Cc1nc(Nc2ccc(F)c(Cl)c2)sc1C(=O)O`, the growth is 28.2% in the test with DU-145 prostate; 30.8% in the test on MALME-3M melanoma; -19.8% (active) in the test with MDA-MB-231 breast; 15.4% in the test with RXF 393 renal; 29.3% in the test with SF-268 CNS; 15.2% in the test with SF-295 CNS. The values for the growth in the test on SF-539 CNS, with UACC-257 melanoma and in the test with M14 melanoma were 24.4%, 4.37% (active) and 19.2%, respectively.

`COc1ccc(CN2c3ccccc3Sc3ccccc32)c(C(F)(F)F)c1`: the growth in the test on DU-145 prostate was 21%; in the test with MALME-3M melanoma it was 92.7%; in the test on MDA-MB-231 breast, 40.6%; in the test with RXF 393 renal it was -9.74% (active); in the test with SF-268 CNS it was 56.4%; with SF-295 CNS it was 2.22% (active). The results for the growth in the test on SF-539 CNS, with UACC-257 melanoma and in the test with M14 melanoma were -12.4% (active), 53.9% and 7.59% (active), respectively.

`CCCCCC(=O)Oc1ccc(/C(=C(\C)c2ccc(OC)cc2)c2ccc(OCCN3CCCCC3)cc2)cc1`: the growth in the test on DU-145 prostate was 79.8%; in the test on MALME-3M melanoma, 64.3%; with MDA-MB-231 breast, 66.1%; with RXF 393 renal, 70.2%; in the test on SF-268 CNS, 71.1%; in the test on SF-295 CNS it was 38.9%. For the same molecule, the figures for the growth in the test on SF-539 CNS, in the test on UACC-257 melanoma and in the test with M14 melanoma were 40.8%, 8.72% (active) and -39.2% (active), respectively.

For `O=C1c2c(O)cc(O)cc2-c2c(-c3ccc(O)cc3)oc3cc(O)cc1c23`, the growth is 40.9% in the test with DU-145 prostate; 54.7% with MALME-3M melanoma; 66.8% in the test on MDA-MB-231 breast; 62.1% in the test with RXF 393 renal; 50.7% with SF-268 CNS; 29.1% in the test on SF-295 CNS. The growth in the test on SF-539 CNS was 25.2%; in the test with UACC-257 melanoma, 67.5%; with M14 melanoma it was 46.1%.
